{
  "source": "PubChem BioAssay (Tox21)",
  "note": "Inconclusive results are not listed. Entries that show only a call come without a potency. The source made the active and inactive calls. Calls come from the whole dose curve; as a rule, active = well fitted cell-killing curve with a large enough effect in the repeat runs; inconclusive = weak or mixed curves, or effect the other way; inactive = flat fitted curve, though single readings scatter.",
  "data": [
    {"assay": "cAMP Responsive Elements (CRE) small molecule agonists, cell-based qHTS assay: qHTS cell viability counter screen (AID 2060914); note: nearly all actives have a fitted effect of over 50% in size", "details": "CRE-bla HEK293T viability, CellTiter-Glo luminescence, 5 h; series mostly up to 92.4 µM", "procedure,_shortened": "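HEK 293T CRE-bla; DMEM + 10% dialyzed FBS, 25 mM HEPES; 18 h pre-incubation; compound 3 h, 37 °C/5% CO2; CellTiter-Glo added after reporter read; luminescence after 30 min RT.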", "values": [
      {"compound": "Nc1nc(Cl)cc(Cl)n1", "Potency": "inactive"},
      {"compound": "CCOc1c(N2CCOCC2)cnn(C)c1=O", "Potency": "inactive"},
      {"compound": "O=C1Cc2cc(CCN3CCN(c4nsc5ccccc45)CC3)c(Cl)cc2N1", "Potency": "inactive"},
      {"compound": "C/C=C1\\[C@H]2C=C(C)C[C@]1(N)c1ccc(=O)[nH]c1C2", "Potency": "inactive"},
      {"compound": "CCCCCCCC(=O)O", "Potency": "inactive"},
      {"compound": "C=CCOCC(O)CS(=O)(=O)O", "note": "(stereo unspecified)", "Potency": "inactive"},
      {"compound": "c1ccc(CNc2ncnc3c2ncn3C2CCCCO2)cc1", "note": "(stereo unspecified)", "Potency": "inactive"},
      {"compound": "COC(C)(C)CCCC(C)CC=O", "note": "(stereo unspecified)", "Potency": "inactive"},
      {"compound": "N#CCc1ccc(Cl)cc1Cl", "Potency": "inactive"},
      {"compound": "CC(=O)O[C@H]1C[C@@H]2CC[C@@]1(C)C2(C)C", "Potency": "inactive"},
      {"compound": "COc1cc(C=O)ccc1OC(=O)C(C)C", "Potency": "inactive"},
      {"compound": "CCCCCc1ccc(N)cc1", "Potency": "inactive"},
      {"compound": "CC(C)(O)CCC(C)(C)O", "Potency": "inactive"},
      {"compound": "O=C(/C=C/c1ccc(O)c(O)c1)O[C@@H](C(=O)O)[C@@H](OC(=O)/C=C/c1ccc(O)c(O)c1)C(=O)O", "Potency": "inactive"},
      {"compound": "O=C(O)CCCC[P+](c1ccccc1)(c1ccccc1)c1ccccc1", "Potency": "inactive"},
      {"compound": "CCCC(C)C=O", "note": "(stereo unspecified)", "Potency": "inactive"},
      {"compound": "CCSCC", "Potency": "inactive"},
      {"compound": "COc1ccc(O)cc1", "Potency": "inactive"},
      {"compound": "O=C1NCCN1CCN1CCC(c2cn(-c3ccc(F)cc3)c3ccc(Cl)cc23)CC1", "Potency": "inactive"},
      {"compound": "CCN(CC)CCCN(c1ccccc1)C1Cc2ccccc2C1", "Potency": "inactive"},
      {"compound": "COc1ccc2cc(C=O)ccc2c1", "Potency": "inactive"},
      {"compound": "Nc1cccc(N)c1", "Potency": "inactive"},
      {"compound": "COC(=O)c1c(C)cc(O)c(C)c1O", "Potency": "inactive"},
      {"compound": "O=C(c1ccc(Cl)cc1)c1ccc(Cl)cc1", "Potency": "inactive"},
      {"compound": "Cc1ccc(C(C)c2ccc(C)c(C)c2)cc1C", "Potency": "inactive"},
      {"compound": "Cc1ccc2ccccc2c1[N+](=O)[O-]", "Potency": "inactive"}
    ]}
  ]
}
